# Values joined by “and” are separate entries in the source; they are usually repeats but may differ in a detail not shown here. Identical values can stand only once. The whole screen tested about 260,000 compounds, of which about 1,500 (0.58%) were called active. About 5% were inconclusive and are not listed.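 Rule for the calls: active = inhibition above a set limit at one or more doses, reproduced on every date tested; inconclusive = results disagree between test dates, or hit never tested in dose response; inactive = the rest.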 Only a sample is shown. Results with a measured potency or affinity are listed apart.
# Biological target: Virion infectivity factor (Human immunodeficiency virus type 1 group M subtype B (isolate BH10)) + Virion infectivity factor (Human immunodeficiency virus type 1 group M subtype B (isolate BRU/LAI)) + Virion infectivity factor (Human immunodeficiency virus type 1 group M subtype B (isolate PCV12)) + Virion infectivity factor (Human immunodeficiency virus type 1 group M subtype B (isolate HXB2)) + DNA dC->dU-editing enzyme APOBEC-3G (Homo sapiens) (UniProt P69720+P69721+P69722+P69723+Q9HC16)
# Test: inhibitors of Vif binding to APOBEC3G peptide, primary screen, biochemical, TR-FRET, GST-Vif 1-94, biotin-A3G peptide, dose response retest (AID 1117319);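 note: Vif residues 1-94 fused to GST binding biotinylated APOBEC3G peptide 110-148; 0% = full assay without inhibitor and 100% = GST in place of GST-Vif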
# Details: active compounds read high
row,Compound,inhibition
1,C=CCn1c(=O)c2ccccc2n2c(SCc3nc4ccccc4s3)nnc12,0.94% (inactive)
2,Cc1oc(-c2ccccc2F)nc1CS(=O)CC(=O)NCc1ccccc1 (configuration not stated),-9.75% (inactive)
3,Nn1cnnc1N/N=C/c1ccc(Cl)cc1Cl,-0.88% (inactive)
4,COc1ccc(-c2cc(C(=O)Nc3c(C)n(C)n(-c4ccccc4)c3=O)no2)cc1OC,-4.54% (inactive)
5,Cc1ccc(-c2cc(C(=O)Nc3c(C)n(C)n(-c4ccccc4)c3=O)no2)cc1,-0.77% (inactive)
6,Cc1c(NC(=O)c2cc(-c3ccccc3)on2)c(=O)n(-c2ccccc2)n1C,-2.53% (inactive)
7,COc1ccc(-c2cc(C(=O)Nc3c(C)n(C)n(-c4ccccc4)c3=O)no2)cc1,-3.59% (inactive)
8,Cc1ccc(NC(=O)C2CC(O)CN2C(=O)OCc2ccccc2)cc1C (configuration not stated),-2.11% (inactive)
9,CCc1nn2c(NCCOC)cc(C)nc2c1-c1ccc(F)cc1,-2.39% (inactive)
10,CC1CCCCC1NC(=O)Cn1nnc2ccccc2c1=O (configuration not stated),-5.45% (inactive)
11,CCCN(C(=O)COc1ccc(C(C)=O)cc1OC)C1CCS(=O)(=O)C1 (configuration not stated),-0.07% (inactive)
12,CC(C)OCCCNCc1cccs1,-0.18% (inactive)
13,C=CCSC1=N/C(=C\c2ccsc2)C(=O)S1,2.35% (inactive)
14,CCCSC1=N/C(=C\c2ccc3c(c2)OCO3)C(=O)S1,27% (inactive)
15,C=CCSC1=N/C(=C\c2ccc(C(=O)O)cc2)C(=O)S1,-15.6% (inactive)
16,CCOc1c(OC(C)=O)ccc(/C=C2\N=C(SCC)SC2=O)c1[N+](=O)[O-],9.49% (inactive)
17,CCCSC1=N/C(=C\c2ccsc2)C(=O)S1,0.21% (inactive)
18,CCSC1=N/C(=C\c2ccc(-c3ccccc3[N+](=O)[O-])o2)C(=O)S1,13.5% (inactive)
19,COc1ccccc1NC(=O)NCCN1C(=O)C2C3C=CC(C3)C2C1=O (configuration not stated),4.08% (inactive)
20,CCOC(=O)c1c(-c2ccc(Cl)cc2)cn2ccccc12,13.8% (inactive)
21,COc1ccc(OC)c(NC(=O)c2ccccc2N(Cc2ccccc2)S(C)(=O)=O)c1,7.69% (inactive)
22,CC(OC(=O)c1ccc(Cl)nc1)C(=O)NC1(C#N)CCCCC1 (configuration not stated),2.48% (inactive)
23,COc1cccc(C(=O)NCC(c2ccc3c(c2)OCO3)N2CCN(c3ccc(F)cc3)CC2)c1 (configuration not stated),-2.23% (inactive)
24,CC(=O)N1CCOc2ccc(S(=O)(=O)NCCc3cccc(C)c3)cc21,2.22% (inactive)
25,Cc1ccc2cc(CN(Cc3ccc4c(c3)OCO4)Cc3nnnn3Cc3ccco3)c(=O)[nH]c2c1C,-12.9% (inactive) and 10.6% (inactive)

row,Compound,inhibition
1,Cc1ccc2cc(CN(CCN3CCOCC3)Cc3nnnn3Cc3ccco3)c(=O)[nH]c2c1C,11.1% (inactive)
2,COC(=O)c1ccc(Cn2nc(C)c(Cl)c2C)o1,3.48% (inactive)
3,Clc1cccc(CON/C=N/c2ncnc3sccc23)c1,-6.38% (inactive)
4,CC(=O)Nc1ccccc1OCC(=O)NCCC1=CCCCC1,-8.53% (inactive)
5,CCN(CC)c1ccc2cc(C=O)c(=O)oc2c1,24.5% (inactive)
6,CCN(CC)c1ccc2c(C)c(Cl)c(=O)oc2c1,-11.9% (inactive)
7,CC(C)N=C1SCC(C)(/C=N/O)S1 (configuration not stated),5.98% (inactive)
8,O=C1[C@@H]2[C@H](Cc3ccc(O)cc3)N[C@]3(C(=O)Nc4ccccc43)[C@@H]2C(=O)N1c1ccc(F)cc1,3.97% (inactive)
9,O=C1[C@@H]2C(Cc3ccc(O)cc3)NC3(C(=O)Nc4ccc(F)cc43)[C@@H]2C(=O)N1c1ccccc1 (some centres not stated),-9.27% (inactive)
10,CCN=C1SC(CC(N)=O)C(=O)N1CC (configuration not stated),9.83% (inactive)
11,Cc1nc(N2CCN(C(=O)c3ccco3)CC2)nc2c1C(=O)CC(C)C2 (configuration not stated),-2.42% (inactive)
12,COc1ccc(Cl)cc1NC(=O)c1cnccn1,3.9% (inactive)
13,Cc1nc(N)c(C#N)c(-c2ccc3c(c2)OCO3)c1C,-4.59% (inactive)
14,Cc1c(C)n(C(=O)CSc2ncn[nH]2)c2ccccc12,-2.61% (inactive)
15,Cc1[nH]c2ccccc2c1C(=O)CSc1nc2ccccc2[nH]1,30.3% (inactive)
16,CC(=O)c1ccc(NC(=O)c2cnn3ccccc23)cc1,1.77% (inactive)
17,CSc1cccc(NC(=O)c2cnn3ccccc23)c1,1.6% (inactive)
18,COc1ccc(N2CCN(C(=O)CSc3ncn[nH]3)CC2)cc1,7.54% (inactive)
19,COc1ccc(-n2nnnc2/C=C/Nc2cc(C(F)(F)F)ccc2OC)cc1,-7.87% (inactive)
20,C=C(C1=CCN(S(=O)C(C)(C)C)[C@H]1CCO)c1ccccc1 (some centres not stated),-5.4% (inactive)
21,Cc1nc2cc(-c3ccccc3)nn2c(C)c1CCC(=O)N1CCN(c2ccccc2)CC1,-3.02% (inactive)
22,Cc1nc2nc(C)c(CCC(=O)N3CCN(c4ccccn4)CC3)c(C)n2n1,8.31% (inactive)
23,Cc1ccc(/C=N/n2cnc3sc4c(c3c2=O)CCCC4)o1,8.22% (inactive)
24,CCN(C(=S)Nc1cccnc1)c1ccccc1,-9.76% (inactive)
25,CC(C)N(C(=S)Nc1cccnc1)c1ccccc1,4.04% (inactive)

row,Compound,inhibition
1,O=[N+]([O-])c1ccccc1N/N=C/c1ccc2c(c1)OCO2,26.8% (inactive)
2,Cc1c(-c2ccccc2)nc2ccccc2c1C(=O)NCc1cccs1,10.6% (inactive)
3,COc1cc(NC(=O)c2cnn3c(C)cc(C)nc23)c(OC)cc1Cl,0.24% (inactive)
4,Cc1ccc(NC(=O)c2cc3nc(C)cc(C)n3n2)cc1,3.27% (inactive)
5,COc1cc(C2c3c([nH]c(=O)[nH]c3=O)Nc3ccc4ccccc4c32)cc(OC)c1OC (configuration not stated),1.71% (inactive)
6,CCC(=O)N(c1nnc(SCC(=O)Nc2sccc2C(N)=O)s1)C1CC1,4.16% (inactive)
7,CCOC(=O)c1ccc2c(c1)C(=O)N(C1CCCCC1)C2=O,6.81% (inactive)
8,CCN(CC)C(=O)c1ccc(-c2ccccc2)cc1,3.81% (inactive)
9,CCN(CC)C(=O)c1ccc(C)c(Br)c1,-4.6% (inactive)
10,O=C1CN(C(=O)c2c(F)cccc2F)C(c2ccccc2)c2cc(Br)ccc2N1 (configuration not stated),-0.06% (inactive)
11,Fc1ccc2c(c1)C1C=CCC1C(c1cc3c(cc1Br)OCO3)N2 (configuration not stated),1.91% (inactive)
12,O=C(O)CCC(=O)Nc1ccc(C(=O)OC2CCCCC2)cc1,9.06% (inactive)
13,O=C(OC1CCCCC1)c1ccc(NC(=O)C2CCCCC2)cc1,2.8% (inactive)
14,CCOC(=O)c1ccc2nc(C)c3c(c2c1)OC(C)C3 (configuration not stated),-3.24% (inactive)
15,CN1CC(=O)N(CC(=O)Nc2ccc(N3CCOCC3)cc2)C1=O,-19.5% (inactive)
16,O=C1OC(Cc2ccccc2)(c2ccccc2)c2ccccc21 (configuration not stated),3.92% (inactive)
17,CN(C(=O)Cn1nnc(-c2cccnc2)n1)C1CCCCC1,8.32% (inactive)
18,CCOP(=O)(OCC)C(NC(=O)Nc1ccc(C)c(Cl)c1)c1ccccc1 (configuration not stated),1.69% (inactive)
19,COc1cc(/C=N/N=C(\N)c2nonc2N)cc(OC)c1O,16.4% (inactive)
20,CCCc1nn2c(=O)cc(O)nc2s1,3.77% (inactive)
21,CCCNc1nc(C)c(C(C)=O)cc1C#N,29.1% (inactive)
22,Cc1nn(C)c(Oc2cccc(C(F)(F)F)c2)c1C#N,1.09% (inactive)
23,CNc1nc(C)c(C(=O)c2ccc(Cl)cc2)s1,-4.16% (inactive)
24,CCC(NC(=O)c1ccccc1NC(=O)c1ccc(C)cc1)C(=O)O (configuration not stated),2.64% (inactive)
25,CC(=O)c1ccc2c(c1)CCN2,9.69% (inactive)

row,Compound,inhibition
1,Cc1ccc2c(c1)C(c1ccc(F)cc1)N(C(=O)C1CC1)CC(=O)N2 (configuration not stated),-2.57% (inactive)
2,Cc1ccc2c(c1)C(c1ccccc1)N(C(=O)C(C)C)CC(=O)N2 (configuration not stated),1.62% (inactive)
3,CC(=O)c1ccc(N2CCC(C(=O)O)CC2)cc1,6.29% (inactive)
4,COC(=O)c1cc(=O)nc2scc(C)n12,5.72% (inactive)
5,C=C1[C@@H](C)C2[C@H](Cc3ccccc3)NC(=O)[C@]23OC(=O)CC[C@H](O)CCC[C@H](C)C/C=C/[C@H]3[C@@H]1O (some centres not stated),6.17% (inactive)
6,CC(C)OP(=O)(c1ccc(N(C)C)cc1)C(O)c1ccc(N(C)C)cc1 (configuration not stated),-8.7% (inactive)
7,CC(C)COP(=O)(OCC(C)C)C(O)c1ccc(N(C)C)cc1 (configuration not stated),12.4% (inactive)
8,O=C(O)c1ccc2c(c1)C(=O)N(c1cccc(S(=O)(=O)Nc3cccc(C(F)(F)F)c3)c1)C2=O,25.9% (inactive)
9,CCOC(=O)C1=C(C)N=C2SC(C(=O)OC)=CC(=O)N2C1c1cccc(OC)c1 (configuration not stated),0.81% (inactive)
10,CCOC(=O)C1=C(C)N=C2SC(C(=O)OC)=CC(=O)N2C1c1ccc(OC)cc1 (configuration not stated),7.8% (inactive)
11,N#Cc1ccc(N2CCCNCC2)nc1,-3.01% (inactive)
12,COc1ccc2oc(C(=O)N3CCCc4ccccc43)c(C)c2c1,0.82% (inactive)
13,CC1CCC(NC(=O)C2CCN(c3nc4ccccc4s3)CC2)CC1 (configuration not stated),7.57% (inactive)
14,CC1CCCCN1Cc1ccc(N)cc1 (configuration not stated),-2.03% (inactive)
15,CN(C)c1ccc(CN2CCCCCC2)cc1,8.55% (inactive)
16,COc1ccc(C2NC(Cc3ccccc3)(C(=O)O)C3C(=O)N(c4ccccc4OC)C(=O)C23)cc1 (configuration not stated),-0.26% (inactive)
17,CCOC(=O)c1cnc2nc(SC)nn2c1N,4.24% (inactive)
18,COCCn1c(Sc2nc(C)cs2)nc2c1c(=O)[nH]c(=O)n2C,-3.29% (inactive)
19,C=CCn1c(Sc2nnc(C)s2)nc2c1c(=O)[nH]c(=O)n2C,3.94% (inactive)
20,C=CCn1c(N2CCOCC2)nc2c1c(=O)[nH]c(=O)n2C,1.7% (inactive)
21,C=CCn1c(N2CCCC2)nc2c1c(=O)[nH]c(=O)n2C,-1.68% (inactive)
22,CC(=O)Nc1ccc(NC(=S)NC(=O)C2CC2)cc1,0.52% (inactive)

# Source: PubChem BioAssay AID1117319 (Southern Research Institute, 2015)
